# Screens: PubChem, National Center for Advancing Translational Sciences (NCATS)
# KAT2A inh = qHTS Assay for Inhibitors of GCN5L2; actives 0.21% (n = 390,000); GCN5L2 HAT assay, ThioGlo1 CoA-SH fluorescence; Potency, µM (titrated, usually from 58.9 µM), for inactives: top-dose activity change, negative = inhibition, hits mostly inhibitors; AID 504327, 2011; Histone acetyltransferase KAT2A (Homo sapiens), Q92830
#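 GCN5L2 (20 nM) in 50mM HEPES pH 7.5, 0.1mM EDTA, 0.01% Tween-20 preincubated 15 min with compounds at room temperature. Reaction started with H3(1-25) 75uM, acetyl-CoA 70uM, ThioGlo1 50uM; CoA-thiol fluorescence (Ex340/Em540) read at 0 and 20 min.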
# VDR inhibitor = Inhibitors of the vitamin D receptor (VDR): qHTS. VDR-SRC2-3 peptide fluorescence polarization, 2 h. Potency, µM, for inactives: max response, negative = inhibition, most hits filed as inhibitors. actives 0.93% (n = 400,000)
# Target sequence (P11473 whole entry, looked up): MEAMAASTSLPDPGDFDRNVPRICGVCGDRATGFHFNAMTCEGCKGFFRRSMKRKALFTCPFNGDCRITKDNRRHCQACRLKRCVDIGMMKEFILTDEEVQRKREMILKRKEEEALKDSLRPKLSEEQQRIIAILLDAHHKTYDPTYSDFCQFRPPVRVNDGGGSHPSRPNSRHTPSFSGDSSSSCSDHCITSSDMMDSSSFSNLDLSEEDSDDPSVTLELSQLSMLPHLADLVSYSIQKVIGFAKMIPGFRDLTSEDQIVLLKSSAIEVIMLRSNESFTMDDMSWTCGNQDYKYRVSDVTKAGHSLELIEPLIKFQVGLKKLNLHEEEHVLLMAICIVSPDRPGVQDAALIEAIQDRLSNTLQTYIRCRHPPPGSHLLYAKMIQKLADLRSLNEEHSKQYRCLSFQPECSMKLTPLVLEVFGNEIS
#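 VDR–SRC2-3 interaction, FP format. Cmpds 23 nl via pintool, brief spin, 2 h ambient incubation.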
# DT40 TDP1 no CPT = qHTS for Inhibitors of human tyrosyl-DNA phosphodiesterase 1 (TDP1): qHTS in cells in absence of CPT. DT40 Tdp1-/- hTDP1 cells, no CPT, ATP luminescence, 48 h. AID 686978, 2013. actives 15% (n = 420,000). Potency, µM (doses to about 46.2 µM), for inactives: at the highest dose activity change, negative = growth inhibition, most hits filed as inhibitors; also: nearly all actives have a fitted effect of over 55% in size
#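 Growth kinetics read by CellTiter-Glo luminescence after ≥48 hr at 37 °C. Cells: DT40 Tdp1-/- stably carrying human TDP1, 400 per well, compound exposure in the absence of CPT (DMSO vehicle).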
# TDP1 block = qHTS Assay for Inhibitors of Tyrosyl-DNA Phosphodiesterase (TDP1); AID 485290, 2010; recombinant TDP1, AlphaScreen DNA substrate cleavage; Tyrosyl-DNA phosphodiesterase 1 (Homo sapiens), Q9NUW8; Potency, µM (series often up to 130 µM), without a hit: at the highest dose activity change, negative = inhibition, hits mostly inhibitors; actives 0.28% (n = 350,000); also: nearly all actives have a fitted effect of over 40% in size
#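 Compounds were preincubated with Tdp1 (1 nM final) for 15 min at room temperature before substrate (15 nM final) started a 5 min reaction; beads (10 ug/ml final) were then added for 10 min before AlphaScreen detection.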
# TDP1 cell CPT = qHTS for Inhibitors of human tyrosyl-DNA phosphodiesterase 1 (TDP1): qHTS in cells in presence of CPT; chicken DT40 Tdp1-/-;hTDP1 cells + 20 nM CPT, ATP luminescence, 48 h; Potency, µM (doses to about 46.2 µM), for inactives: top-dose activity change, negative = growth inhibition, most hits filed as inhibitors; actives 12% (n = 420,000); also: nearly all actives have a fitted effect of over 55% in size
#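 Cell growth measured by CellTiter-Glo luminescence after a minimum 48 h, 37 C compound exposure with 20 nM CPT in Tdp1-knockout DT40 cells stably expressing hTDP1, seeded 400/well; qHTS titration format.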
# PLK1 PBD inh = qHTS for Inhibitors of PLK1-PDB (polo-like kinase 1 - polo-box domain): Primary Screen; Serine/threonine-protein kinase PLK1 (Homo sapiens), P53350; Plk1 PBD binding of FITC phosphopeptide, fluorescence polarization; Potency, µM, without a hit: max response, negative = inhibition, usual class: inhibitors; actives 2.8% (n = 360,000); AID 720504, 2013; also: series mostly up to about 57 µM; nearly all actives have a fitted effect of over 65% in size
# * hit, by the source's call; u = inconclusive; x = no result shown; [ ] = dose if it differs, or a comment. Hits are enriched below; roughly 18% of the tested compounds scored in any of these assays. Calls follow the shape of the dose curve; as a rule, active = well fitted curve in the direction sought with a large enough effect; inconclusive = small, poorly fitted or top-dose-only effect, or another doubt; inactive = no such curve, though single readings can be large; an effect the other way counts as inactive or inconclusive. % is scaled to controls: 0 for no effect and ±100 for the full control effect; potency is read from the fitted curve at half-maximal effect.
SMILES,KAT2A inh,VDR inhibitor,DT40 TDP1 no CPT,TDP1 block,TDP1 cell CPT,PLK1 PBD inh
COC(=O)C1CCN(Cc2ccc3c(c2)CN(C(=O)c2ccnn2C)CCO3)CC1,x,x,-2.6%,x,1.1%[9.04 µM],x
Cc1cccc(Nc2ncnc3onc(-c4cccc(Cl)c4)c23)c1,0.0%,-2.5%,u,x,20.6µM*,-4.2%
COc1ccccc1C#CC1=CC(=O)C[C@H](c2ccc(F)cc2)C1,x,x,16.4µM*,x,14.6µM*,-14.6%
Cc1nc(-c2ccccc2)sc1-c1ccc(SCC(=O)Nc2ccccc2)nn1,-14.4%,-10.9%,23.1µM*,0.0%,u,x
O=C(O)c1ccc(NC2=C(Cl)C(=O)c3ccccc3C2=O)cc1,-17.2%,u,13µM*,-7.5%,14.6µM*,5.32µM*
CSc1ccc(/C=C2\C=C(C(O)c3ccc(SC)cc3)c3ccccc32)cc1 (stereo not given),x,x,10µM*,x,10µM*,x
COc1ccc(NC(=O)CN(c2ccccc2OC)S(C)(=O)=O)c(OC)c1,-14.1%,-16.0%,-13.4%,x,-1.2%,x
Oc1cccc(/C=N/N(Cc2ccccc2)c2ccccc2)c1,-20.8%,4.9%,u,7.7%,-25.3%,-1.3%
COc1ccccc1OCCn1cc(C(=O)c2cccs2)c2ccccc21,-8.9%,-5.2%,10.3µM*,-5.3%,u,x
CCCCC(NC(=O)Cc1c(C)c2cc3c(-c4ccccc4)coc3c(C)c2oc1=O)C(=O)O (stereo not given),-21.9%,9.9%,-8.8%,x,32.5%,-29.1%
O=C(CCCCn1c(=O)c2ccccc2n(CC(=O)Nc2ccccc2)c1=O)NCc1ccco1,-1.7%,-0.1%,-19.3%,2.2%,0.8%,-5.9%
COc1ccc(CNC(=O)C2CCN(S(=O)(=O)c3ccc4c(c3)CC(C)N4C(=O)C3CC3)CC2)cc1 (stereo not given),-13.4%,-9.5%,6.8%,1.3%,1.1%,-9.6%
CC1(Cc2cc(Cl)ccc2C(F)(F)F)C(=O)Nc2ccc(-c3ccc(F)c(Cl)c3)cc21 (stereo not given),x,x,u,x,u,1.0%
O=C(COC(=O)C12CC3CC(CC(Br)(C3)C1)C2)Nc1ccc2[nH]c(=O)[nH]c2c1,-1.7%,10.5%,-0.5%,x,-3.2%,-0.8%
COc1ccc(C(=O)NC(C)c2ccncc2)cc1S(=O)(=O)N(C)Cc1ccccc1 (stereo not given),-2.5%,-13.4%,-12.5%,1.1%,-26.7%,-8.9%
N#CC1=C(N)OC2=C(CCc3ccccc32)C1c1ccccc1Cl (stereo not given),-10.9%,1.4%,4.61µM*,7.9%,4.61µM*,-1.0%
CC(C)C[C@H]1CN=C(Nc2ccccc2)N1CC1CCCC1,-3.1%,-2.1%,16.4µM*,x,u,-1.1%
COc1ccc(COCC(O)CN2CCC(C(N)=O)CC2)cc1OC (stereo not given),-1.0%,12.4%,3.3%,6.3%,15.6%,-3.6%
COc1ccc(Cn2ccnc2SCC(=O)Nc2ccc(F)cc2F)cc1,x,x,23.1µM*,x,u,5.2%
CSc1nc(SCCN(C)C)c2c3c(sc2n1)COC(C)(C)C3,0.3%,13.3%,18.4µM*,7.1%,u,-7.3%
O=C(C1CCN(C2CCN(CC3CC=CCC3)CC2)CC1)N1CCOCC1 (stereo not given),3.7%,-3.3%,7.6%,-3.0%,-0.6%,-8.8%
CC(=O)c1ccc(NC(=O)CN2C(=O)/C(=C/C(C)=C/c3ccccc3)SC2=S)cc1,-5.8%,-3.5%,u,8.2%,-16.5%,-21.3%
Cc1csc(SCCn2c(N3CCN(c4ccccc4)CC3)nc3c2c(=O)[nH]c(=O)n3C)n1,2.4%,-7.5%,25.9µM*,-4.2%,16.4µM*,-0.9%
COc1ccc(-c2nc(CS(=O)(=O)CC(=O)Nc3cccc(C(C)=O)c3)c(C)o2)cc1,-1.3%,2.4%,-16.9%,3.3%,u,-14.7%
Cc1ccc(S(=O)(=O)Nc2ccc3nc(N)sc3c2)cc1,-2.0%,-1.9%,11.6µM*,3.8%,13µM*,-19.7%
SMILES,KAT2A inh,VDR inhibitor,DT40 TDP1 no CPT,TDP1 block,TDP1 cell CPT,PLK1 PBD inh
Cc1cccc(-n2c(=O)cc(N3CCN(c4ccc(F)cc4)CC3)[nH]c2=O)c1,1.1%,8.4%,18.4µM*,-5.2%,u,5.5%
O=C(O)c1cccc(-c2ccccc2)c1O,x,-8.6%,10.8%,x,8.9%,-0.3%
O=c1[nH]c2c(c3c1CCCC3)CCCC2,-3.0%,16.2%,-15.4%,0.0%,20.6µM*,-1.1%
CCc1nc2ccc(C(=O)NCc3ccc4c(c3)OCO4)cn2c1N(C)Cc1cccs1,x,x,16.4µM*,x,u,-0.5%
CCN(CC)CCNC(=O)c1ccc(-n2c(-c3ccccc3)cc3c2CCCC3)cc1,-9.8%,5.6%,u,2.6%,u,x
C/C=C(/CCC1NCCc2c1[nH]c1ccccc21)[Si](C)(C)C (stereo not given),x,-12.8%,2.91µM*,x,3.26µM*,-1.5%
CO/N=C(\CCC(=O)O)c1cccs1,-4.3%,-11.3%,u,x,9.6%,-12.7%
CC(=O)c1ccc(Oc2ncnc(N)c2[N+](=O)[O-])cc1,-16.5%,14.6%,u,x,23.1µM*,-6.3%
O=C1OCCC1Sc1nnc(-c2ccc3c(c2)OCO3)o1 (stereo not given),-0.9%,-18.3%,2.1%,-1.2%,2.4%,-2.9%
CC(=O)N1CCc2cc(CNS(=O)(=O)c3ccc(Cl)s3)ccc21,-10.2%,12.2%,14.6µM*,5.4%,u,x
COCCn1c(=O)c(C)nc2cnc(N3CCOCC3)nc21,-12.9%,2.5%,9.8%,x,2.6%,x
CC1CCCCN1C(=O)CN1C(=O)NC2(CCCCC2C)C1=O (stereo not given),0.3%,-17.7%,-9.8%,0.8%[56.1 µM],-13.5%,1.5%
O=C(/C=C/c1cccs1)Nc1ccc(Br)cn1,2.2%,-10.5%,0.326µM*,2.7%,0.259µM*,-9.6%
